# Assay outcomes: PubChem BioAssay, National Center for Advancing Translational Sciences (NCATS)
# GLP1R cytotox: qHTS of GLP-1 Receptor Inverse Agonists: Cytotox Screen. HEK293 cAMP-luciferase reporter cells, luminescence, 24 h. Potency, µM (series often up to 38.3 µM), for inactives: at the highest dose activity change, negative = inhibition, hits mostly inhibitors. 410,000 compounds, 0.13% hits. AID 624418, 2012;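 note: loss of luciferase light is scored as toxicity; % is set by controls: 0 for no effect and ±100 for the full control effect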
#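 Cells in DMEM/10% Nu serum/1% pen-strep, 1536-well format. Pre-incubated 12 h, dosed with 23 nL compound, incubated a further 24 h. Luciferase detection, 12 min at room temp, luminescence.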
# GLP-1R agonist: qHTS of GLP-1 Receptor Agonists | Glucagon-like peptide 1 receptor (Homo sapiens), P43220 | HEK293 GLP-1R CRE-luciferase, luminescence, 4-6 h; cells express a hypersensitive GLP-1R form | Potency, µM (doses to about 45.6 µM), without a hit: at the top dose activation, usual class: activators | 380,000 compounds, 0.007% hits | AID 624172, 2012; note: % of control where 0% means no effect
# Target sequence (P43220 whole entry, looked up): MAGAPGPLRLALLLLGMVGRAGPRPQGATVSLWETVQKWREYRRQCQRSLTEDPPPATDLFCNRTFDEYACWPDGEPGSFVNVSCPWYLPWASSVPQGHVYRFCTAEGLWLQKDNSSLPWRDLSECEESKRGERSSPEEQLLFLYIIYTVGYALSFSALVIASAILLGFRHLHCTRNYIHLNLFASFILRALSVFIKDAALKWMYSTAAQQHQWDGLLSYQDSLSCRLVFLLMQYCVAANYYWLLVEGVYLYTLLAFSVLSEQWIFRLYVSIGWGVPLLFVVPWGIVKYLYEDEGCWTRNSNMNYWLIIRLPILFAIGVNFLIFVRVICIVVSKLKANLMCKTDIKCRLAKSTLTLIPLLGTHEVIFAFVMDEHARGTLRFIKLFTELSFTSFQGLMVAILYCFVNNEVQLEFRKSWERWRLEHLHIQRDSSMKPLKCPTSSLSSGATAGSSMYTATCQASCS
# Tb PFK inh: qHTS Assay to Find Inhibitors of T. brucei phosphofructokinase. ATP-dependent 6-phosphofructokinase (Trypanosoma brucei brucei), O15648. T. brucei PFK, ADP-Glo luminescence. Potency, µM (top dose mostly 57.5 µM), inactives show top-dose activity, negative = inhibition, actives largely listed as inhibitors. 330,000 compounds, 0.17% hits. AID 485367, 2010;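 note: 0% = uninhibited 1x PFK enzyme wells and -100% = no-enzyme wells; nearly all actives have a fitted effect of over 60% in size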
#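 In TEA buffer at pH 8.0 with 5 mM MgCl2, enzyme (1.25 nM) converted F6P (0.5 mM) and ATP (0.1 mM) for 45 min at room temperature. ADP product was read by luciferase luminescence.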
# GLP1R inv ag: qHTS of GLP-1 Receptor Inverse Agonists (Inhibition Mode) | Potency, µM (series often up to 38.3 µM), without a hit: top-dose activity change, negative = inhibition, most hits filed as inhibitors | HEK293 GLP-1R CRE-luciferase, luminescence, 24 h; GLP-1R form is constitutively active | AID 624417, 2012 | 410,000 compounds, 1.6% hits | Glucagon-like peptide 1 receptor (Homo sapiens), P43220; note: % is set by controls: 0 for no effect and ±100 for the full control effect; nearly all actives have a fitted effect of over 55% in size
#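 qHTS in 1536-well format: reporter HEK293 cells expressing constitutive GLP-1R activity in DMEM + 10% Nu serum, 24 hr with compounds at 37 deg C, luminescence read after 12 min with detection reagent.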
# Pin1 inhibitor: qHTS Assay to Find Inhibitors of Pin1 | Pin1 FP peptide displacement, HiFluor488, 10 min | 390,000 compounds, 0.009% hits | Potency, µM (titrated, usually from 115 µM), inactives show top-dose activity, negative = inhibition, usual class: inhibitors | AID 504891, 2011 | Peptidyl-prolyl cis-trans isomerase NIMA-interacting 1 (Homo sapiens), Q13526; active = well fitted inhibition curve with a large enough effect in the polarisation, with a control signal flat, not every such curve was filed as active; inconclusive = small, poorly fitted or top-dose-only effect, or effect the other way, or a change in a side signal; inactive = no such curve, though single readings can be large or run the other way; the % refers to the polarisation; note: % is set by controls: 0 for no effect and ±100 for the full control effect
# Target sequence (Q13526 whole entry, looked up): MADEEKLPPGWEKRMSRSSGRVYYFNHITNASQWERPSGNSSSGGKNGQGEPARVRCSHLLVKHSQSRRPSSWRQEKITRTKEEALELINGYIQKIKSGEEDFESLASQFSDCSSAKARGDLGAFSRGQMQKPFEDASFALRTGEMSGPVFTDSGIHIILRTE
# Tb PGK inh: qHTS Assay to Find Inhibitors of Phosphoglycerate Kinase. 380,000 compounds, 0.043% hits. Potency, µM (titrated, usually from 57.5 µM), for the others: top-dose activity change, negative = inhibition, usual class: inhibitors. PGK/GAPDH coupled, Kinase-Glo luminescence, 60 min. Phosphoglycerate kinase, glycosomal (Trypanosoma brucei brucei), P07378; note: % is set by controls: 0 for no effect and ±100 for the full control effect; nearly all actives have a fitted effect of over 60% in size
#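 Luminescent ATP detection (Kinase-Glo Plus) follows a 60-minute room-temperature incubation, with wells lacking PGK as controls. Buffer: 100 mM TEA (pH 7.6), 5 mM MgCl2, 0.01% Tween-20. Coupling enzyme GAPDH (100 nM final) supplies unstable 1,3-BPG in-well.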
# * marks the source's active call; other numbers are inactive results; i = inactive; ? = inconclusive; . = not tested or not shown; [ ] = another dose, or the depositor's remark. Compounds with a hit are over-represented: about 1.8% of the library has one in this group of screens. Unless noted, calls come from the whole dose curve; as a rule, active = well fitted curve in the direction sought with a large enough effect; inconclusive = small, poorly fitted or top-dose-only effect, or another doubt; inactive = no such curve, though single readings can be large; an effect the other way counts as inactive or inconclusive. Potency is the fitted concentration of half-maximal effect.
SMILES,GLP1R cytotox,GLP-1R agonist,Tb PFK inh,GLP1R inv ag,Pin1 inhibitor,Tb PGK inh
Cc1ccc(C(=O)/C=C/Nc2ccccn2)cc1,10%,-15%,.,5.6µM*,2%,-12%
O=C(Nc1ccc(Cl)cc1)c1cc(S(=O)(=O)N2CCCc3ccccc32)ccc1F,6%,.,.,?,5%,13%
O=C(c1ccc(OC2CCN(C/C=C/c3ccc(F)cc3)CC2)cc1)N1CCCC1,-22%,4%,-3%,3.2µM*,0%,-9%
O=C(CN1C(=O)c2cccc3cccc(c23)C1=O)N1CCCCCC1,-12%,-2%,0%,7.9µM*,-15%,-1%
Cc1ccc(-n2ncc3c(NCC(C)C)ncnc32)c(C)c1,0%,.,.,?,?,-3%
O=C(COc1ccc(-c2nnc(N3CCCCC3)c3ccccc23)cc1)N1CCCCC1,0%,2%,0%,10µM*,-11%,-5%
Cc1c(CN(C)C)c2c(n1C)C(=O)c1ccc(Br)cc1-2,8.9µM*,0%,0%,132%,3%,-6%
COc1ccc(C2c3c(n(CCCc4ccccc4)cnc3=N)Oc3ccc4ccccc4c32)cc1OC (stereo not given),.,.,.,.,0%,.
Cc1cc(N/N=C/c2ccc(F)cc2)nc(-n2nc(C)cc2C)n1,?,6%,4%,?,-3%,8%
CC(C)(C)c1ccc(-c2nnc(SCCC#N)n2C2CCCC2)cc1,-16%,3%,5%,10µM*,-1%,0%
Cc1sc(-c2cc3c([nH]c2=O)CC(c2ccccc2)CC3=O)nc1-c1ccc(Cl)cc1 (stereo not given),?,.,.,1.3µM*,?,-4%
COc1ccc(NC(=O)/C(Cl)=C(/Cl)S(=O)Cc2ccccc2Cl)cn1 (stereo not given),4µM*,-8%,-17%,?,0%,4%
COc1cc(Cl)c(C)cc1NC(=O)C(OC(=O)CNC(=O)c1ccccc1)c1ccccc1 (stereo not given),.,.,.,.,20%,.
CC(C)CCN(C(=O)c1csnn1)C(C(=O)NC1CCCCC1)c1ccc(F)cc1 (stereo not given),-4%,38%,-11%,10µM*,-9%,0%
Cc1nc2c(sc(=S)n2Cc2ccco2)c(=O)n1CC(=O)Nc1cc(F)ccc1F,-10%,-4%,0%,1.4µM*,1%,3%
Cc1onc(-c2ccccc2Cl)c1C(=O)NC(=S)Nc1ccc(C(C)(C)C)cc1,?,-4%,5%,-73%,-1%,-10%
COc1cc(C(=O)Oc2ccccc2/C=N/NC(=O)c2ccc(Cl)cc2Cl)cc(OC)c1OC,-35%,2%,0%,2.2µM*,11%,-2%
CCc1cc2c(Sc3nc4ccccc4s3)ncnc2s1,-28%,12%,4%,3.5µM*,5%,-2%
Cc1ccc(C(C)(C)C)cc1S(=O)(=O)Nc1nc2ccccc2nc1Cl,-15%,0%,1%,10µM*,-15%,-4%
CNc1ccccc1C(C)(C)c1cc(-c2cccc([N+](=O)[O-])c2)no1,-6%,13%,1%,?,-1%,0%
CC(=O)Nc1sc2c(c1-c1nc3ccccc3s1)CCS(=O)(=O)C2,.,.,.,.,17%,.
CCOCCc1nn2c(=O)cc(COC(=O)c3ccc(NC(=O)C(C)(C)C)cc3)nc2s1,11%,.,.,-19%,2%,i
OCCN1CCN(c2ncnc3c2c(-c2ccccc2)cn3-c2ccc(Br)cc2)CC1,?,14%,3%,10µM*,0%,0%
Cc1ccc(NC(=O)/C=C/c2ccco2)cc1S(=O)(=O)N1CCCCCC1,-19%,10%,.,10µM*,22%,-3%
O=C(N=Nc1c(O)[nH]c2ccccc12)Nc1ccccc1,-19%,0%,.,-2%,-7%,-2%
SMILES,GLP1R cytotox,GLP-1R agonist,Tb PFK inh,GLP1R inv ag,Pin1 inhibitor,Tb PGK inh
Clc1cccc(-c2nc3ccccn3c2Nc2ccc3c(c2)OCCO3)c1,-6%,.,.,6.3µM*,?,15%
CC1=NN(C(=O)c2ccccc2)C(O)(c2ccc(Br)cc2)C1 (stereo not given),-19%,9%,2%,4µM*,-10%,i
COc1ccc(CNC(=S)NCc2ccc(OC)cc2)cc1,-11%,-4%,1%,-6%,1%,0%
Cc1ccc(S(=O)(=O)n2nc(-c3ccccc3)nc2NCc2ccccc2Cl)cc1,4%,0%,.,-3%,-3%,i
O=C(Oc1cccccc1=O)c1ccccc1,?,-3%,-5%,10µM*,1%,.
Cc1cccc(C(=O)n2c(=S)nc3cc(C)ccn32)c1,?,4%,-3%,?,36%,-13%
CCc1sc(Nc2cccc(Cl)c2C)nc1-c1cc2cccc(OC)c2oc1=O,4%,.,.,0%,14%,8%
O=C1CC(c2ccccc2)Cc2[nH]c(=O)c(-c3nc(-c4ccc(Cl)cc4)cs3)cc21 (stereo not given),5%,.,.,?,20%,i
NC(=O)c1cc[n+](CC2=C(C(=O)O)N3C(=O)[C@@H](NC(=O)[C@H](c4ccccc4)S(=O)(=O)[O-])[C@@H]3SC2)cc1,.,18%[19.8 µM],.,.,.,.
CCN1C(=O)[C@H]2[C@@H](c3ccc(-c4cccc(Cl)c4)cc3)N3CCCC[C@@]3(C(=O)OC)[C@H]2C1=O,-24%,-1%,0%,10µM*,64%,-1%
COc1ccccc1N1C(=O)c2ccccc2C1=O,.,.,.,.,13%,.
CCOC(=O)c1cnc(-n2nc(C)cc2C)nc1NCc1ccc2c(c1)OCO2,?,-2%,-5%,3.5µM*,11%,i
O=C(CCCCCNC(=O)N1CCn2c1nc1ccccc12)NCc1ccccc1Cl,-9%,13%,-2%,7.1µM*,-7%,-10%
Cc1ccc(CNC(=O)CN(c2ccc(Cl)cc2Cl)S(=O)(=O)c2ccccc2)cc1,-10%,.,.,10µM*,20%,3%
